# According to PubChem BioAssay AID1159580 (chemical genetic matrix, 2015):
# Several values for one entry are separate records, joined by “and”; a condition that tells them apart may be missing. Identical values can stand only once. Among all 5,500 compounds or so, about 2,000 (36%) were called active. Inconclusive results (about 18%) are left out. The list shows a part of the results. Unmarked numbers belong to inactive results. No stated cut-off is given here; in the data, active means normalized growth mostly below about 0.91 (no sharp cut-off); inconclusive means no clear call, values can overlap the other calls; inactive means mostly above about 0.92.
# Test: chemical genetic growth profiling, strain panel (AID 1159580);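 further: tested at 20 µM; growth read once vehicle control cultures reached saturation at 30 °C; 1 = growth at the plate median or of vehicle wells; lower values mean less growth of the strain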
# Details: growth OD
smiles,measurement,setting,value
COc1cc2c(cc1-c1cc3cc4ccoc4cc3oc1=O)OCO2,normalized growth,"S. cerevisiae deletion strains, locus YBR021W, strain FUR4, active compounds read low",1.31 [resistant] (active)
same,normalized growth,"S. cerevisiae deletion strains, locus YBR229C, strain ROT2, active compounds read low",0.995
same,normalized growth,"S. cerevisiae deletion strains, locus YCL029C, strain bik1, active compounds read low",0.965
same,normalized growth,"S. cerevisiae deletion strains, locus YDL035C, strain GPR1, active compounds read low",1.01
same,normalized growth,"S. cerevisiae deletion strains, locus YDL074C, strain BRE1, active compounds read low",1
same,normalized growth,"S. cerevisiae deletion strains, locus YDL101C, strain DUN1, active compounds read low",0.98
same,normalized growth,"S. cerevisiae deletion strains, locus YDL185W, strain tfp1, active compounds read low",0.97
same,normalized growth,"S. cerevisiae deletion strains, locus YDL192W, strain arf1, active compounds read low",1.01
same,normalized growth,"S. cerevisiae deletion strains, locus YDR101C, strain arx1, active compounds read low",0.981
same,normalized growth,"S. cerevisiae deletion strains, locus YDR150W, strain NUM1, active compounds read low",0.991
same,normalized growth,"S. cerevisiae deletion strains, locus YDR162C, strain NBP2, active compounds read low",0.977
same,normalized growth,"S. cerevisiae deletion strains, locus YDR318W, strain mcm21, active compounds read low",0.973
same,normalized growth,"S. cerevisiae deletion strains, locus YDR388W, active compounds read low",0.965
same,normalized growth,"S. cerevisiae deletion strains, locus YDR502C, strain sam2, active compounds read low",0.95
same,normalized growth,"S. cerevisiae deletion strains, locus YEL061C, strain CIN8, active compounds read low",1.01
same,normalized growth,"S. cerevisiae deletion strains, locus YER110C, active compounds read low",0.97
same,normalized growth,"S. cerevisiae deletion strains, locus YER155C, strain BEM2, active compounds read low",1.11 [resistant] (active)
same,normalized growth,"S. cerevisiae deletion strains, locus YER167W, strain BCK2, active compounds read low",1.02
same,normalized growth,"S. cerevisiae deletion strains, locus YGL078C, strain dbp3, active compounds read low",0.997
same,normalized growth,"S. cerevisiae deletion strains, locus YGL086W, strain mad1, active compounds read low",1.01
same,normalized growth,"S. cerevisiae deletion strains, locus YGL248W, strain PDE1, active compounds read low",0.977
same,normalized growth,"S. cerevisiae deletion strains, locus YGR078C, strain PAC10, active compounds read low",0.993
same,normalized growth,"S. cerevisiae deletion strains, locus YGR135W, strain pre9, active compounds read low",0.993
same,normalized growth,"S. cerevisiae deletion strains, locus YGR252W, strain gcn5, active compounds read low",1.16
same,normalized growth,"S. cerevisiae deletion strains, locus YHR030C, strain SLT2, active compounds read low",0.984 and 1
same,normalized growth,"S. cerevisiae deletion strains, locus YHR079C, strain IRE1 (second series), active compounds read low",0.979
same,normalized growth,"S. cerevisiae deletion strains, locus YHR079C, strain IRE1, active compounds read low",1.01
same,normalized growth,"S. cerevisiae deletion strains, locus YHR094C, strain hxt1, active compounds read low",1.16 [resistant] (active)
same,normalized growth,"S. cerevisiae deletion strains, locus YHR129C, strain ARP1, active compounds read low",1.01
same,normalized growth,"S. cerevisiae deletion strains, locus YHR200W, strain rpn10, active compounds read low",0.972
same,normalized growth,"S. cerevisiae deletion strains, locus YIL066C, strain RNR3, active compounds read low",0.973
same,normalized growth,"S. cerevisiae deletion strains, locus YIL073C, strain SPO22, active compounds read low",0.902
same,normalized growth,"S. cerevisiae deletion strains, locus YIL125W, strain kgd1, active compounds read low",0.984
same,normalized growth,"S. cerevisiae deletion strains, locus YIR030C, strain dcg1, active compounds read low",0.989
same,normalized growth,"S. cerevisiae deletion strains, locus YJL095W, strain BCK1, active compounds read low",0.979 and 1
same,normalized growth,"S. cerevisiae deletion strains, locus YJL134W, strain LCB3, active compounds read low",0.973
same,normalized growth,"S. cerevisiae deletion strains, locus YJL168C, strain set2, active compounds read low",1.01
same,normalized growth,"S. cerevisiae deletion strains, locus YJL187C, strain SWE1 (second series), active compounds read low",0.98
same,normalized growth,"S. cerevisiae deletion strains, locus YJR043C, strain POL32, active compounds read low",1.01
same,normalized growth,"S. cerevisiae deletion strains, locus YJR066W, strain TOR1, active compounds read low",0.942
same,normalized growth,"S. cerevisiae deletion strains, locus YKL009W, strain mrt4, active compounds read low",1.19 [resistant] (active)
same,normalized growth,"S. cerevisiae deletion strains, locus YKL068W, active compounds read low",1.02
same,normalized growth,"S. cerevisiae deletion strains, locus YKL085W, strain MDH1 (second series), active compounds read low",1.05
same,normalized growth,"S. cerevisiae deletion strains, locus YKL085W, strain MDH1, active compounds read low",1.05
same,normalized growth,"S. cerevisiae deletion strains, locus YKR001C, strain vps1, active compounds read low",1.01
same,normalized growth,"S. cerevisiae deletion strains, locus YLR039C, strain RIC1, active compounds read low",0.954
same,normalized growth,"S. cerevisiae deletion strains, locus YLR058C, strain SHM2, active compounds read low",0.973
same,normalized growth,"S. cerevisiae deletion strains, locus YLR102C, strain apc9, active compounds read low",0.997
same,normalized growth,"S. cerevisiae deletion strains, locus YLR113W, strain HOG1, active compounds read low",0.996
same,normalized growth,"S. cerevisiae deletion strains, locus YLR262C, strain YPT6, active compounds read low",1.19
same,normalized growth,"S. cerevisiae deletion strains, locus YLR268W, strain sec22, active compounds read low",0.95
same,normalized growth,"S. cerevisiae deletion strains, locus YLR330W, strain CHS5, active compounds read low",0.983
same,normalized growth,"S. cerevisiae deletion strains, locus YLR342W, strain FKS1 (second series), active compounds read low",0.993
same,normalized growth,"S. cerevisiae deletion strains, locus YLR371W, strain rom2, active compounds read low",1.18 [resistant] (active)
same,normalized growth,"S. cerevisiae deletion strains, locus YLR418C, strain cdc73, active compounds read low",0.915
same,normalized growth,"S. cerevisiae deletion strains, locus YML016C, strain PPZ1, active compounds read low",0.982
same,normalized growth,"S. cerevisiae deletion strains, locus YML032C, strain rad52, active compounds read low",0.983
same,normalized growth,"S. cerevisiae deletion strains, locus YML124C, strain tub3, active compounds read low",0.975
same,normalized growth,"S. cerevisiae deletion strains, locus YMR078C, strain ctf18, active compounds read low",0.984
same,normalized growth,"S. cerevisiae deletion strains, locus YMR223W, strain ubp8, active compounds read low",0.999
same,normalized growth,"S. cerevisiae deletion strains, locus YMR307W, strain GAS1, active compounds read low",1.57 [resistant] (active)
same,normalized growth,"S. cerevisiae deletion strains, locus YNL067W, strain RPL9B, active compounds read low",0.968
same,normalized growth,"S. cerevisiae deletion strains, locus YNL128W, strain TEP1, active compounds read low",1.01
same,normalized growth,"S. cerevisiae deletion strains, locus YNL183C, strain NPR1, active compounds read low",0.925
same,normalized growth,"S. cerevisiae deletion strains, locus YNL233W, strain BNI4, active compounds read low",1
same,normalized growth,"S. cerevisiae deletion strains, locus YNL250W, strain rad50, active compounds read low",0.975
same,normalized growth,"S. cerevisiae deletion strains, locus YNL271C, strain bni1, active compounds read low",0.991
same,normalized growth,"S. cerevisiae deletion strains, locus YNL298W, strain CLA4, active compounds read low",1
same,normalized growth,"S. cerevisiae deletion strains, locus YNL307C, strain MCK1, active compounds read low",0.944
same,normalized growth,"S. cerevisiae deletion strains, locus YNL322C, strain KRE1, active compounds read low",1.16 [resistant] (active)
same,normalized growth,"S. cerevisiae deletion strains, locus YNR052C, strain pop2, active compounds read low",1.03
same,normalized growth,"S. cerevisiae deletion strains, locus YOL012C, strain htz1",1.22
same,normalized growth,"S. cerevisiae deletion strains, locus YOL147C, strain pex11, active compounds read low",0.992
same,normalized growth,"S. cerevisiae deletion strains, locus YOR061W, strain CKA2, active compounds read low",0.971
same,normalized growth,"S. cerevisiae deletion strains, locus YOR069W, strain VPS5, active compounds read low",0.977
same,normalized growth,"S. cerevisiae deletion strains, locus YOR136W, strain idh2, active compounds read low",0.987
same,normalized growth,"S. cerevisiae deletion strains, locus YOR144C, strain elg1, active compounds read low",0.981
same,normalized growth,"S. cerevisiae deletion strains, locus YOR184W, strain ser1, active compounds read low",0.907
same,normalized growth,"S. cerevisiae deletion strains, locus YOR231W, strain MKK1, active compounds read low",1.07
same,normalized growth,"S. cerevisiae deletion strains, locus YOR316C, strain cot1, active compounds read low",1.17 [resistant] (active)
same,normalized growth,"S. cerevisiae deletion strains, locus YPL241C, strain CIN2, active compounds read low",0.984
same,normalized growth,"S. cerevisiae deletion strains, locus YPL256C, strain CLN2, active compounds read low",1.01
same,normalized growth,"S. cerevisiae deletion strains, locus YPR119W, strain clb2, active compounds read low",0.966
same,normalized growth,"S. cerevisiae deletion strains, locus YPR141C, strain kar3, active compounds read low",1.02
same,normalized growth,"S. cerevisiae deletion strains, locus YPR163C, strain tif3, active compounds read low",0.969
same,normalized growth,"S. cerevisiae deletion strains, locus YPR167C, strain met16, active compounds read low",0.995
same,normalized growth,"S. cerevisiae deletion strains, strain wtn01, active compounds read low",0.972
same,normalized growth,"S. cerevisiae strains, strain wild type, active compounds read low",1.01
